PubChem BioAssay (NCI)
About 79,000 compounds went through this panel and 15% of them were active in at least one assay; those are over-represented in the sample as a whole. A number with no mark means an inactive call. Activity calls are given as the source filed them. No stated cut-off is given here; in the data, active means growth inhibition above about 70%; inactive means the rest.

How the values were obtained:
[1] = NCI Yeast Anticancer Drug Screen. Data for the rad50 strain (AID 155);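 further: 0% = growth of vehicle-only cultures of the same strain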; settings: S. cerevisiae rad50 strain growth inhibition, active compounds read high
Summary of the method: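 Compounds were tested on a yeast strain with an engineered DNA damage repair alteration; the reported value is growth inhibition normalised to vehicle treatment.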

[2] = NCI Yeast Anticancer Drug Screen. Data for the mec2-1 strain (AID 157); settings: S. cerevisiae mec2-1 strain, active compounds read high
Summary of the method: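 Mutant yeast (mec2-1) grown with compound; growth inhibition relative to vehicle control reported.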

[3] = NCI Yeast Anticancer Drug Screen. Data for the sgs1 mgt1 strain (AID 161);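 further: 0% = growth of cultures given vehicle only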; settings: S. cerevisiae sgs1 mgt1 strain, active compounds read high
Summary of the method: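 Growth of a repair-deficient yeast mutant was monitored after compound treatment and expressed as inhibition relative to vehicle-treated cultures.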

[4] = NCI Yeast Anticancer Drug Screen. Data for the cln2 rad14 strain (AID 165);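 further: 0% = growth equal to vehicle treated cultures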; settings: S. cerevisiae cln2 rad14 strain, active compounds read high
Summary of the method: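 Readout is yeast growth inhibition versus vehicle-treated controls, using a strain with cln2 and rad14 alterations exposed to compound.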

[5] = NCI Yeast Anticancer Drug Screen. Data for the bub3 strain (AID 167); settings: S. cerevisiae bub3 mutant strain, active compounds read high
Summary of the method: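 Growth of a checkpoint-deficient yeast mutant is measured after compound exposure. Values represent inhibition relative to vehicle.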

[6] = NCI Yeast Anticancer Drug Screen. Data for the mlh1 rad18 strain (AID 175); settings: S. cerevisiae mlh1 rad18 strain growth inhibition, active compounds read high
Summary of the method: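 Genetically defined yeast (DNA repair-deficient) exposed to compounds; growth inhibition determined relative to vehicle.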

[7] = at 5.0 µM (retest, dose inferred, filed as 0.5)
[8] = at 50.0 µM (retest, dose inferred, filed as 5.0)

Structure (SMILES)	growth inhibition [1, 7]	growth inhibition [1, 8]	growth inhibition ([1]; at 50.0 µM)	growth inhibition [2, 7]	growth inhibition [2, 8]	growth inhibition ([2]; at 50.0 µM)	growth inhibition [3, 7]	growth inhibition [3, 8]	growth inhibition ([3]; at 50.0 µM)	growth inhibition [4, 7]	growth inhibition [4, 8]	growth inhibition ([4]; at 50.0 µM)	growth inhibition [5, 7]	growth inhibition [5, 8]	growth inhibition ([5]; at 50.0 µM)	growth inhibition [6, 7]	growth inhibition [6, 8]	growth inhibition ([6]; at 50.0 µM)
COc1ccc(-c2nc(N)n(C)c2SSc2c(-c3ccc(OC)cc3)nc(N)n2C)cc1	2%	26%	23.6%	-4%	26%	5.2%	28%	27%	2.5%	6%	30%	6.95%	41%	50%	3.6%	-2%	28%	-15.6%
CCN1C(Cl)=NS(=O)(=O)c2ccccc21	17%	36%	-24.4%	24%	43%	-3.45%	22%	39%	-8.5%	19%	32%	-4%	19%	53%	-0.05%	25%	46%	21.2%
CS(=O)(=O)OCCN(CCOS(C)(=O)=O)c1ccc(C=Nc2ccc3oc(=O)ccc3c2)cc1	32%	97% (active)	52.1%	35%	95% (active)	77.1% (active)	22%	86% (active)	65.2%	13%	77% (active)	22.4%	-4%	14%	40.1%	72% (active)	97% (active)	88.7% (active)
CC(C)OCc1cccc2ccnc(COC(C)C)c12	-20%	53%	20.8%	8%	14%	25.6%	-10%	35%	24.9%	-15%	87% (active)	20.6%	-11%	91% (active)	20.2%	28%	50%	25.1%
O=C1C=CC(=O)C2C3C=CC(CC3)C12 (stereo not given)	8%	29%	47.1%	20%	36%	43.6%	10%	36%	70.1% (active)	14%	43%	78.2% (active)	0%	23%	92.5% (active)	11%	39%	84.6% (active)
CC1(C)COC(C)(C(=O)O)OC1	2%	-5%	51.6%	-2%	-1%	-3.35%	4%	2%	-5.8%	0%	-6%	-50.7%	-4%	0%	-1.8%	6%	-1%	-8%
CC1=C(c2ccccc2)C(=O)OC1=O	5%	11%	52.5%	2%	0%	2.7%	4%	6%	-4.65%	0%	3%	-28.4%	-2%	3%	3.7%	13%	14%	-10.4%
COc1c(I)cc(I)c(O)c1I	6%	39%	94.4% (active)	10%	80% (active)	93.8% (active)	7%	64%	91% (active)	10%	36%	88.1% (active)	3%	36%	69.9%	9%	77% (active)	94.2% (active)
O=c1c2ccccc2[nH]c2c1[nH]c1ccccc12	10%	23%	37%	11%	25%	-11.7%	5%	24%	-1.65%	7%	11%	83.4% (active)	7%	22%	-20.6%	12%	28%	19.9%
Fc1cccc2c1cc1ccc3cccc4ccc2c1c34	-1%	-11%	89.2% (active)	0%	-6%	40.4%	-5%	-14%	83.5% (active)	-3%	-4%	61.7%	0%	-6%	87.5% (active)	-5%	-6%	91.2% (active)
